A1 inh – inhibitors of the anti-apoptotic protein A1, read as caspase activation | MEF A1-2A-BIM cells, Caspase-Glo 3/7 luminescence, 3 h; percent of clofoctol response, vehicle zero | caspase activation, % (no concentration beside the values) | 330,000 compounds, 0.066% hits | AID 2462;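 active means over half of replicate activation scores above 10%, or exactly half above 10 with the replicate mean above 10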
DYRK1A inh – Dyrk1A (rat) kinase inhibition. Q63470. ADP-Glo luminescence, NFATc1 peptide. inhibition, % at 12.5 µM. 310,000 compounds, 0.43% hits; in the data active means inhibition above about 50%;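 further: plate controls were vehicle with enzyme for no effect and no enzyme for full effect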
dFosB act – mouse delta FosB homodimer activation; AID 493131; P13346; purified delta FosB, TAMRA-CDK5 oligo fluorescence polarization; percent of positive-control signal above neutral wells; 340,000 compounds, 0.99% hits; activation, % at 25 µM;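 active means mean activation above about 17%, with every replicate also reaching it, limit read from the data, passing the limit was not always enough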
Beta2AR agonist – agonists of human beta-2 adrenergic receptor inducing internalization. Am2.2-beta2AR cells, FAP receptor internalization, flow cytometry. P07550. response, % (test concentration not listed). 340,000 compounds, 0.43% hits;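 active means response above a set limit, near 3 SD of response in nonfluorescent compounds, cut at about 42% in these data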
Target sequence (P07550 whole entry, looked up): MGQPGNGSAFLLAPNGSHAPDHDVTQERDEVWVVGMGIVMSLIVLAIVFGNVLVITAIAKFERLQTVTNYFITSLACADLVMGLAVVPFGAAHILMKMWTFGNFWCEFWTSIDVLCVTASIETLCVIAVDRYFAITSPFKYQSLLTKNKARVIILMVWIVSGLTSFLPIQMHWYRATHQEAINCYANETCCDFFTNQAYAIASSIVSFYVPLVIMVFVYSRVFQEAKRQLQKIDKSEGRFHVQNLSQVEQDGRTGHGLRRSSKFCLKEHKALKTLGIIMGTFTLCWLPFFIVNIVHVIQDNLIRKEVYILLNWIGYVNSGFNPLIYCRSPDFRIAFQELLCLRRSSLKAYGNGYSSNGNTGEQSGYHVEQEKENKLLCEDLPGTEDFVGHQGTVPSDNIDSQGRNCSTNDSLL
An asterisk follows results filed as active; · = not tested or not shown. Sampled rows, rich in hits. Any-hit rate of the full collection: about 1.6%.

SMILES	A1 inh	DYRK1A inh	dFosB act	Beta2AR agonist
Cc1cccc([C@@H]2[C@@H]3C(=O)N(Cc4ccccc4)C(=O)[C@@H]3[C@]3(CC(C)C)C(=O)N(c4cccc(F)c4)C(=O)N23)c1	-0.3	-6.4	-3.5	-3.0
COc1ccc(C2/C=C\CN(S(=O)(=O)/C=C/c3ccccc3)[C@H](Cc3ccccc3)C(=O)N2Cc2ccc(F)cc2)cc1 (stereo partly drawn)	-0.2	·	·	·
C(=C\c1nccc2c1[nH]c1ccccc12)/c1ccccc1	-0.6	43.1	42.1*	1.8
Cc1csc(NC(=O)CSc2nc3sc(C)c(C)c3c(=O)[nH]2)n1	1.6	-7.8	-0.2	12.0
CC(C)c1ccc2c(c1)CCC1C(C)(CN)CCCC21C (stereo not drawn)	1.0	-1.3	-4.4	43.5*
CC(C)(C)Nc1nc(Cl)nc(N(C#N)CN2C(=O)c3ccccc3S2(=O)=O)n1	-0.6	-2.3	-4.5	45.3*
O=C(NCCNC(=O)c1cc(OCC(F)(F)F)ccc1OCC(F)(F)F)Nc1ccc(Cl)cc1	0.3	·	·	·
O=C(Cn1nnc(-c2ccc(F)cc2)n1)N1CCCCC1	0.6	-3.9	-4.1	0.0
NC(=O)c1nsc(C(=O)N(c2ccccc2)C(C(=O)NC2CCCC2)c2ccncc2)c1N (stereo not drawn)	0.7	4.0	-5.2	-1.0
CCOC(=O)c1oc2ccccc2c1NC(=O)CN1CCN(C)CC1	17.1*	0.1	-2.6	3.8
COc1ccc(N2CCN(C(=O)COC(=O)CNC(=O)c3ccc(C)cc3)CC2)cc1	-1.2	·	0.8	4.8
Nc1c(N(CCCO)C(=O)C2CCCCC2)c(=O)[nH]c(=O)n1Cc1ccccc1	-1.4	·	-2.8	-1.2
CCCc1ncc(CN2CCCC(C(=O)Nc3ccc(-c4cccc(OC)c4)cc3)C2)cn1 (stereo not drawn)	-0.3	2.2	5.5	12.8
COCCNC(=O)CN1N=C(c2ccc(C)cc2)CCC1=O	0.3	-3.6	0.4	6.5
COc1ccc(NC(=O)CCCNC(=O)Cn2cnc3sc(C)c(C)c3c2=O)cc1OC	1.1	-1.0	5.7	-1.8
O=c1c2c([nH]n1-c1ccccc1)CCSC2	0.8	-1.5	-7.8	-5.1
COCCN(C(=O)c1ccccc1F)c1nnc(-c2ccc(OC)cc2)s1	0.9	1.5	-7.5	6.6
Cc1ccc(-c2nnc(NCc3nc4ccccc4[nH]3)c3ccccc23)cc1S(=O)(=O)N1CCCCC1	0.7	0.4	79.5*	5.7
O=C(Nc1ccc(N2CCCC2)cc1)c1cccc(F)c1	-3.4	2.4	19.0*	29.6
C/C(=N\NC(=O)c1nnn(-c2nonc2N)c1-c1ccccc1)c1ccccc1O	1.2	4.2	33.3*	-3.8
Cc1cc(C(=O)c2ccc(C(C)(C)C)cc2)c(NC(=O)CCl)s1	1.0	0.9	-6.5	96.0*
O=c1cc(CN2CCN(c3ccccc3F)CC2)c2cc(O)c(-c3ccccc3)cc2o1	0.5	7.2	-3.9	-2.7
COc1cc(/C=C/c2nnc3c4ccccc4ncn23)cc(OC)c1OC	0.2	15.3	27.1*	11.1
COC(=O)c1cc(OC)c(OC)cc1NC(=O)c1csc(C)c1	-0.9	0.2	-2.2	6.1
Cc1nnc(SCC(=O)NCC2CCCO2)n1Cc1ccccc1 (stereo not drawn)	-1.0	9.9	-4.9	-0.3
SMILES	A1 inh	DYRK1A inh	dFosB act	Beta2AR agonist
CCOC(=O)N1CCN(C(=O)C2CCN(C(=O)c3ccccc3C)CC2)CC1	·	9.5	-16.1	48.7*
O=C(CCCN1C(=O)/C(=C/c2cccs2)SC1=S)Nc1ccccc1O	0.6	-6.2	33.6*	4.7
S=C(NCCc1ccccn1)Nc1ccc(Cl)c(Cl)c1	0.8	-5.0	4.2	53.1*
CCN1CCc2c(sc(NC(=O)c3ccc(S(=O)(=O)N(CC)c4ccccc4)cc3)c2C(N)=O)C1	-0.1	7.2	40.8*	-210.2
Cc1ccc(C)c(NC(=O)CCC(=O)N/N=C/c2cc([N+](=O)[O-])ccc2O)c1	-0.8	-55.4	-4.4	65.0*
CCOC(=O)c1cccc(NC(=O)c2ccc(NC(=O)c3ccco3)cc2)c1	0.3	-1.6	16.3*	-7.7
CCCCNCc1cc(OCC)c(OCC)cc1Br	0.0	-5.0	-10.7	-0.1
O=C(NCNC(=O)c1ccccc1)c1ccccc1	0.1	-1.4	1.7	62.8*
N#Cc1ccc(OCC(=O)OCC(=O)c2ccc[nH]2)cc1	·	6.8	0.9	48.7*
Cc1cc(NC(=O)CCN2C(=O)/C(=C\c3ccccc3)SC2=S)no1	-1.0	6.8	40.4*	-0.2
CCOC(=O)C(=O)Nc1cccc(C(=O)OCC)c1	0.0	0.4	-3.7	63.7*
Cc1ccc(S(=O)(=O)N2[C@@H](c3ccccc3F)C(C(=O)O)=CC[C@H]2c2ccc(Cl)c(Cl)c2)cc1	0.6	-5.6	-9.8	-8.6

From PubChem
